# D2 ag-1: Beta-Arrestin HTS for Positive Allosteric Modulators of the Human D2 Dopamine Receptor: Agonists. actives 0.084% (n = 360,000). activation, % (test concentration not listed). DiscoveRx PathHunter D2 beta-arrestin, luminescence, 90 min; 100% = 57 uM dopamine signal. D(2) dopamine receptor (Homo sapiens), P14416; in the data active = activation above about 40%; inconclusive = between about 15% and that limit
#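 DiscoveRx PathHunter D2 beta-arrestin cells (2,100/well) attached overnight, then compound-stimulated 90 min at 37 C in HBSS/10 mM HEPES/0.1% Tween-20 buffer; beta-galactosidase complementation read by luminescence after 1 h at ambient temperature. Dopamine 57 uM final (EC100) as control.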
# B2AR arrestin: qHTS assay of beta-arrestin-biased ligands of beta2-adrenergic receptor; Potency, µM (top dose mostly 46.1 µM), without a hit: top-dose activation, usual class: activators; actives 0.02% (n = 330,000); Beta-2 adrenergic receptor (Homo sapiens), P07550; beta-arrestin recruitment to beta2AR, cell-based reporter; active = well fitted activation curve with a large enough effect; inconclusive = small, poorly fitted or top-dose-only effect;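 note: potency is the fitted concentration of half-maximal effect; 0% = DMSO controls and full agonism = EC100 isoproterenol or metaproterenol; nearly all actives have a fitted effect of over 65% in size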
# Target sequence (P07550 whole entry, looked up): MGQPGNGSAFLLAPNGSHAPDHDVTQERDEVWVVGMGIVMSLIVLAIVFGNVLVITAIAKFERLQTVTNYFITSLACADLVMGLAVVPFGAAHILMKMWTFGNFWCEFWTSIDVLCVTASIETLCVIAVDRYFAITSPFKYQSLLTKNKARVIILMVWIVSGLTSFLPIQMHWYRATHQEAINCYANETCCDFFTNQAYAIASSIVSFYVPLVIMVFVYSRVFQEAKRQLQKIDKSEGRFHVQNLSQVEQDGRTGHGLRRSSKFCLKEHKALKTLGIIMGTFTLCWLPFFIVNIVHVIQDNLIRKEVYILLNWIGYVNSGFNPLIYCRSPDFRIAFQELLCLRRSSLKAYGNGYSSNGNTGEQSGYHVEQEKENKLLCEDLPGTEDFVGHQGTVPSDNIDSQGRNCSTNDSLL
# D2 PAM-1: Beta-Arrestin HTS for Positive Allosteric Modulators of the Human D2 Dopamine Receptor: Potentiators; D(2) dopamine receptor (Homo sapiens), P14416; DiscoveRx D2 beta-arrestin cells, luminescence, 90 min; 100% = 57 uM dopamine signal; potentiation, % (concentration not given with the values); actives 0.23% (n = 360,000); in the data active = potentiation above about 50%; inconclusive = mostly about 30% to 49%
#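 PathHunter beta-arrestin assay in DiscoveRx D2 cells. Compounds were added with an EC20 of dopamine (50 nM final) for 90 min at 37 deg C. Luminescence was read 1 h after detection reagent, with 57 uM dopamine as the EC100 control.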
# D2 antag: HTS Assay for Allosteric Antagonists of the Human D2 Dopamine Receptor: Primary Screen for Antagonists; D(2) dopamine receptor (Homo sapiens), P14416; HEK293 TREx D2 cells, calcium flux, dopamine EC80; inhibition, % at 10 µM; actives 2% (n = 340,000); AID 485344, 2010; in the data active = inhibition above about 30%; inactive = below that, where a call was filed; note: 0% is about no effect
#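 Overnight-induced (tetracycline, 30 C) HEK293 T-REx cells carrying force-coupled D2 receive a no-wash calcium dye, then compound, then EC80 dopamine at 180 s; signals are read kinetically throughout.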
# D2 PAM-2: HTS Assay for Positive Allosteric Modulators of the Human D2 Dopamine Receptor: Primary Screen for Potentiators; AID 485347, 2010; actives 0.34% (n = 340,000); HEK293 T-REx D2, calcium flux, EC20 dopamine potentiation; potentiation, % at 10 µM; D(2) dopamine receptor (Homo sapiens), P14416;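 active = potentiation over 3 SD above the plate norm, cut at about 30% in these data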; note: 0% is about no effect
#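 Potentiation of an EC20 dopamine calcium response is measured in a force-coupled, tetracycline-inducible Hek293 Trex D2 line. Compound-only kinetic reads over 180 s flag agonists before dopamine addition.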
# D2 ag-2: HTS Assay for Allosteric Agonists of the Human D2 Dopamine Receptor: Primary Screen for Agonists; D(2) dopamine receptor (Homo sapiens), P14416; HEK293 T-REx D2 cells, calcium flux agonist mode; activation, % at 2 µM; actives 0.53% (n = 340,000);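 active = activation over 3 SD above normal in the single-dose calcium agonist read, cut at about 30% in these data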; note: 0% is about no effect
#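 In this primary screen, compounds producing a positive calcium signal within 180 s of addition to tetracycline-induced, force-coupled HEK293 Trex D2 cells are flagged; cells are dye-loaded with a no-wash calcium kit beforehand.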
# Numbers without * were called inactive; ? = inconclusive; . = no result shown. This is a sample that favours compounds with a hit; in the whole collection about 2.4% have one here.
SMILES,D2 ag-1,B2AR arrestin,D2 PAM-1,D2 antag,D2 PAM-2,D2 ag-2
S=C(NCCc1ccccc1)NC1CC2CCC(C1)N2Cc1ccccc1 (stereo not drawn),-10,-1%,-23,63*,-28,0
COc1ccc(C(=O)c2ccc(N3CCN(C4CC(=O)NC4=O)CC3)cc2)cc1F (stereo not drawn),-1,-1%,14,34*,3,0
CCN(CCNc1ccc(Cl)cc1[N+](=O)[O-])C(=O)c1cc([N+](=O)[O-])c(N(C)C)cc1OC,-5,0%,-21,34*,-8,0
CC1(C)CC(=O)C2=C(C1)OC(N)=C(C#N)C2c1cn(-c2ccccc2)nc1-c1ccccc1 (stereo not drawn),-5,-1%,-10,4,6,1
Cc1cc(=O)[nH]c2[nH][nH]c(=O)c12,-6,.,-14,.,.,.
OCCNC(=S)Nc1ccc2nsnc2c1,-1,0%,-7,31*,-7,0
CCCN1CCc2c(sc(NC(=O)c3ccc(S(=O)(=O)N(C)c4ccccc4)cc3)c2C(N)=O)C1,-7,0%,-12,-4,0,78*
O=S(=O)(Nc1ccccn1)c1ccc(Cl)c2ccccc12,2,-1%,1,31*,-2,-1
COc1ccc(CCC(C)NCc2ccccc2OC)cc1 (stereo not drawn),-6,-1%,-2,-16,-7,1
O=C(CCS(=O)(=O)c1cccc2nsnc12)N1CCN(C(=O)c2ccco2)CC1,-7,0%,-10,11,-6,0
CC(C)CCNC(=O)c1ccc2c(c1)ncn2C1CCCC1,-4,-1%,-7,4,-3,0
COc1cc(-c2cc(C(=O)Nc3c(Cl)cc(Cl)cc3Cl)c3ccccc3n2)cc(OC)c1OC,-5,-1%,-14,5,7,0
N/C(Cc1ccc(Cl)cc1)=N\OC(=O)c1ccc2ccccc2c1,?,4%,168*,-19,6,0
CSc1nc2ccccc2c(=O)n1C1CCCCC1,0,0%,1,17,5,0
O=C(c1ccc(Cl)c(S(=O)(=O)N2CCCCC2)c1)N1CCCCC1,-4,-1%,-13,-8,-5,0
CC1(C)Nc2ccc(O)cc2-c2c1ssc2=S,3,0%,28,36*,16,0
CN1CCN(c2ccc(NS(=O)(=O)c3ccc(Cl)cc3)cn2)CC1,-2,0%,-8,33*,-5,-1
CCN(C1CCCCC1)S(=O)(=O)c1ccc(S(=O)(=O)N2CCN(CCC#N)CC2)cc1,-1,0%,-4,38*,-13,0
COc1ccc(N2C(=O)C3CCCN3C2c2cccc(C)c2)cc1Cl (stereo not drawn),0,0%,7,4,-2,0
Cc1ccc(S(=O)(=O)N2CCN(CC(=O)Nc3ccccc3Cl)CC2)cc1,-2,-1%,-1,40*,10,0
COc1cc2c(c(O)c1OC)C(=O)C(OC)CCC2 (stereo not drawn),-2,1%,6,32*,-8,1
Cc1ccc(Cn2c(C)c3cnn(CC(=O)NCCc4ccc(Cl)cc4)c(=O)c3c2C)cc1,.,.,.,.,0,0
CC(=O)N1CCc2c(sc3c2c(=O)n(-c2cc(Cl)ccc2C)c(=O)n3Cc2ccccc2F)C1,.,.,.,.,12,2
Cc1ccc(C(C)(C)C)c(OCCOCCN2CCCC2)c1,-3,-1%,-30,8,-24,0

# Screens (PubChem BioAssay)
